Screens (PubChem BioAssay)
RGS4 inhibitor: Inhibitors of Regulator of G Protein Signaling (RGS) 4: qHTS. Regulator of G-protein signaling 4 (Homo sapiens), P49798. Transcreener GDP fluorescence polarization, RGS4-accelerated GTP hydrolysis. Potency, µM (doses to about 114 µM), for the others: top-dose activity change, negative = inhibition, hits mostly inhibitors. 390,000 tested, 0.039% active; further: nearly all actives have a fitted effect of over 75% in size
Target sequence (P49798 whole entry, looked up): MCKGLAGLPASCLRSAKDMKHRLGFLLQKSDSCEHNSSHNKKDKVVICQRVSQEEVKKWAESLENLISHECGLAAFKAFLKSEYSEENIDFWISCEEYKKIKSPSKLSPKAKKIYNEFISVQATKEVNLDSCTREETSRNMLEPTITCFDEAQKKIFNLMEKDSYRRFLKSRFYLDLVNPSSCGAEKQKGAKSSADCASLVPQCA
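MLSMR compounds (23 nl, pin-transferred) preincubated 10 min at room temperature with a 500nM (2x) first reagent, then RGS4 at 900nM (2x) plus Transcreener GDP mix added; fluorescence polarization (620/688 nm) read before and after 90 min at 30 °C.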
TrxR1 substrate: qHTS Assay for Substrates of Mammalian Selenoprotein Thioredoxin Reductase 1 (TrxR1): qHTS | 390,000 tested, 0.01% active | purified TrxR1 substrate turnover, NADPH consumption readout | Potency, µM (highest dose often 114 µM), for the others: top-dose activity change, negative = substrate turnover; further: nearly all actives have a fitted effect of over 50% in size
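Rat TrxR1, dispensed at 90 nM, was prereduced with 400 uM NADPH (final) for 5 min at ~22 deg C, then incubated with compound 15 min before 400 uM selenite. A first-read NADPH fluorescence drop versus no-compound background flagged substrates.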
Eya2 phos inh: qHTS Assay for Inhibitors of the Phosphatase Activity of Eya2 | recombinant Eya2, OMFP fluorescence dephosphorylation (OMFP is methylfluorescein phosphate) | Potency, µM (highest dose often 76.9 µM), inactives show at the top dose activity, negative = inhibition, usual class: inhibitors | 330,000 tested, 0.006% active | AID 488837, 2010
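Eya2 (0.2 uM) preincubated 10 min at ambient with compound, then OMFP substrate added at 50 uM; 10 min reaction in 50 mM HEPES pH 7.5, 50 mM NaCl, 5 uM MgCl2, 0.05% BSA, 1 mM DTT. Fluorescence read at Ex 485/Em 525 nm.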
IDH1 R132H inh: qHTS for Inhibitors of mutant isocitrate dehydrogenase 1 (IDH1): qHTS; IDH1-R132H enzyme, NADPH consumption, diaphorase/resazurin fluorescence; AID 602179, 2012; 390,000 tested, 0.093% active; Potency, µM (doses to about 76.6 µM), without a hit: at the highest dose activity change, negative = inhibition, hits mostly inhibitors; Isocitrate dehydrogenase [NADP] cytoplasmic (Homo sapiens), O75874; further: nearly all actives have a fitted effect of over 65% in size
Target sequence (O75874 whole entry R132H, stated change not applied): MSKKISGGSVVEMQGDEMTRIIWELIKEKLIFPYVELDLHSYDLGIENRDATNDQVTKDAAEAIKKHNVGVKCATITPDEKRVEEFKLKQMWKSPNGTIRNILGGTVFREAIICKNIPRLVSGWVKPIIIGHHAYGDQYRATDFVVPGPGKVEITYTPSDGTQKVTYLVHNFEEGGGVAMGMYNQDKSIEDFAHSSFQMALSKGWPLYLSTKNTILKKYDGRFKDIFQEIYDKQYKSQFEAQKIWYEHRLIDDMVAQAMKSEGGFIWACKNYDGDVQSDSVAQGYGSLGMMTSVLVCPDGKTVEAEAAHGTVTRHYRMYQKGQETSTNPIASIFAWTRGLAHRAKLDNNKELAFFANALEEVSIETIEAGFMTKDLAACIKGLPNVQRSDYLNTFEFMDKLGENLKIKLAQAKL
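IDH1-R132H (0.5 ug/mL) preincubated 30 min with compound, then NADPH (0.016 mM) and alpha-KG (2 mM) added; 80 min at RT, pH 7.5. Remaining NADPH coupled via diaphorase/resazurin to fluorescence (540/590 nm); concentration-response curves normalized to no-enzyme control.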
rTrxR1 inhibitor: qHTS Assay for Inhibitors of Mammalian Selenoprotein Thioredoxin Reductase 1 (TrxR1): qHTS. Potency, µM (series often up to 114 µM), for the others: top-dose activity change, negative = inhibition, hits mostly inhibitors. recombinant rTrxR1, NADPH fluorescence consumption, selenite substrate. 390,000 tested, 1% active; further: nearly all actives have a fitted effect of over 65% in size
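Rat TrxR1 (90 nM in the dispensed reagent) was pre-reduced with 400 uM NADPH for 5 min at room temperature, then incubated with compound for 15 min. After 400 uM selenite was added, NADPH fluorescence (Ex 340/Em 450 nm) was followed for 8 min.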
Numbers without * were called inactive; ? = inconclusive; . = no result given; [ ] = remark or other dose. Compounds with a hit are over-represented: about 1.1% of the library has one in this group of screens. The call rests on the fitted dose curve; in most records, active means well fitted curve in the direction sought with a large enough effect; inconclusive means small, poorly fitted or top-dose-only effect, or another doubt; inactive means no such curve, though single readings can be large; an effect the other way counts as inactive or inconclusive. On the % scale 0 is the no-effect control and ±100 the full control effect; potency means the concentration at half of the fitted maximal effect.

SMILES	RGS4 inhibitor	TrxR1 substrate	Eya2 phos inh	IDH1 R132H inh	rTrxR1 inhibitor
CCN(C(=O)COC(=O)C1CCN(S(=O)(=O)c2cccs2)CC1)c1ccccc1	-21%	3%[57.1 µM]	6%	1%	23%[57.1 µM]
CSc1ncccc1C(=O)OCC(=O)C(C)(C)C	-14%	0%	?	-7%	12%
COc1ccc(NC(=O)C(c2ccc(OC)cc2)N(Cc2ccco2)C(=O)CC2NC(=O)NC2=O)cc1 (stereo unspecified)	7%	-1%[57.1 µM]	3%	3%	15%[57.1 µM]
C=CCn1c(SCC(=O)NC2CCCC2)nc2scc(-c3ccco3)c2c1=O	?	-3%	-20%	2%	35µM*
CC(=O)Oc1ccc(-c2nc(-c3cccnc3)no2)cc1	-7%	-8%	-25%	0%	-8%
N#CC1=C(N)C(C#N)(C#N)C2(C(=O)Nc3ccccc32)C2CCCC=C12 (stereo unspecified)	-13%	-7%	-4%	5%	56µM*
CCN(CC(=O)Nc1c(F)cccc1F)C(=O)/C=C/c1ccc(OCC#N)c(OC)c1	11%	14%	9%	-1%	9%
O=C(CCl)N(c1ccccc1)c1ccccc1	-16%	9%[57.1 µM]	-1%	1%	?
O=C(c1ccc(Cl)cc1)C(CN1CCCC1)c1ccccc1 (stereo unspecified)	?	9%	0%	-3%	35µM*
O=C(CN1CCN(S(=O)(=O)c2ccc(F)cc2)CC1)c1ccc(O)c(O)c1	-36%	-11%[57.1 µM]	-8%	12%	-66%
O=C(O)c1ccccc1Nc1cc(Cl)c2nonc2c1[N+](=O)[O-]	-52%	-14%	0%	2%	1.6µM*
O=C(NCc1ccco1)C1Cc2ccccc2CN1S(=O)(=O)c1ccccc1F (stereo unspecified)	?	-1%	.	1%	16µM*
CC(C)c1nnc(NC(=O)c2nc(S(=O)(=O)Cc3ccc(F)cc3)ncc2Cl)s1	-45%	5%	2%	5%	32µM*
CCOc1ccc(C(NC(=O)/C=C/c2ccco2)c2ccc(OC)c(OC)c2)cc1 (stereo unspecified)	-32%	1%	5%	-6%	35µM*
O=C(CCCN1C(=O)/C(=C/c2ccco2)SC1=S)Nc1ccccc1C(=O)O	-30%[56.9 µM]	4%[57.1 µM]	1%	-1%	?
COc1ccc(NC(=O)C(Cl)=C(Cl)Cl)cn1	2%	6%[57.1 µM]	15%	-2%	8%[57.1 µM]
Cc1ccc(NC(=O)/C(=C\c2ccco2)NC(=O)c2ccco2)cc1	-3%	-4%[57.1 µM]	1%	11%	?
COc1cc(N(C)C)ccc1C=c1c2ccccc2n2c1cc(-c1ccccc1)[n+]2C	-36%	8%[11.4 µM]	.	-15%	10%[11.4 µM]
CC(=O)NCc1ccc(C(=O)CSc2nnc(C3CC3)n2C2CC2)cc1	?	1%	0%	-3%	-7%
CCCCNc1c(-c2cccc(-c3ccc(OC)cc3)c2)nc2cc(C)ccn12	4%	50%[57.1 µM]	5%	-4%	42%[57.1 µM]
CCC(C)[C@@H](NC(=O)OC(C)(C)C)c1nnc(S(=O)(=O)Cc2cccc(C)c2)o1 (stereo partly specified)	-44%	-15%	16%	1%	1.8µM*
c1cc(C(c2nnnn2C2CCCC2)N2CCOCC2)ccn1 (stereo unspecified)	12%	7%	6%	4%	14µM*
O=C(NCCCCc1ccccc1)Nc1ccc(F)cc1F	14%	-2%	6%	-10%	22%
Cc1c(NS(=O)(=O)c2ccccc2)cc(Cl)c(O)c1C	-17%	8%	1%	0%	25µM*
COc1ccc(O)c(/C=N/c2nc3ccccc3n2C)c1	-37%	-7%	-14%	0%	3%[57.1 µM]
SMILES	RGS4 inhibitor	TrxR1 substrate	Eya2 phos inh	IDH1 R132H inh	rTrxR1 inhibitor
O=C(CCS(=O)(=O)c1ccc(Cl)cc1)N1CCN(c2ccc(F)cc2)CC1	-3%	-4%	4%	-10%	-9%
CCOC(=O)c1c(-c2ccc(C)o2)csc1NC(=S)NC(=O)N(C)C	?	-2%	0%	5%	11µM*
O=C(NCc1ccccn1)c1ccc(CS(=O)(=O)Cc2ccc(Cl)cc2)o1	0%	2%	-10%	1%	?
CCCCS(=O)(=O)c1oc(-c2ccc(F)cc2)nc1S(=O)(=O)c1ccc(C)cc1	-16%	6%	.	-3%	1.4µM*
O=c1cc(-c2ccc(O)cc2)oc2c(-c3c(O)cc(O)c4c(=O)cc(-c5ccc(O)cc5)oc34)c(O)cc(O)c12	3%	-3%	10%	-10%	-4%
COc1ccc(NC(=S)Nc2cccc([N+](=O)[O-])c2)cc1	-25%	-6%	-7%	10%	18µM*
CC1CCCCC1NC(=O)NC(=O)CCl (stereo unspecified)	-21%	5%	-1%	6%	40µM*
Cc1ccccc1CS(=O)(=O)Cc1ccc(C(=O)NCc2ccccn2)o1	-7%	-3%	11%	16%	50µM*
CC1(C)Cc2c(sc3[nH]c(=S)n(Cc4ccco4)c(=O)c23)CO1	-36%	-3%	-2%	4%	50µM*
O=C(CCNc1cc(Cl)cc(Cl)c1)c1cccs1	-11%	3%	-3%	1%	28µM*
Cc1ccc(C(=O)COC(=O)CN2C(=O)C3C4C=CC(C4)C3C2=O)cc1C (stereo unspecified)	11%	-5%	3%	-6%	12%
COc1ccc(S(=O)(=O)Cc2ccc(C(=O)O)o2)cc1	-3%	6%	-5%	0%	-13%
NC(=O)CN1CCN(S(=O)(=O)c2ccc(Cl)cc2)CC1	2%	14%[57.1 µM]	-3%	2%	35%[57.1 µM]
Fc1cccc(Cl)c1CNc1ccc(N2CCCC2)cc1	-51%	3%[57.1 µM]	-1%	31%	4µM*
CCOC(=O)C1(C)Oc2ccccc2C(C(=O)OC)=C1C(=O)OC (stereo unspecified)	?	2%	-11%	0%	32µM*
Nc1ccc(-c2nc3ccc(-c4nc5ccc(N)cc5[nH]4)cc3[nH]2)cc1	27µM*	66%[57.1 µM]	-8%	.	16%[57.1 µM]
CC(=O)Nc1ccc(S(=O)(=O)Nc2ccc3c(c2)n(C)c(=O)n3C)c(C)c1	5%	-9%	13%	6%	-7%
Cc1nc2ccccc2n2c(O)c(CC(=O)O)cc12	-2%	34%	12%	3%	35µM*
Cc1cccc(C)c1NC(=S)NCCCN1CCCC1=O	11%	-7%	9%	2%	-13%
O=C(CSc1ncn[nH]1)Nc1ccccc1Sc1ccccc1	-42%	0%	14%	-4%	22%
O=C(c1ccc(S(=O)(=O)Cc2ccccc2Cl)c([N+](=O)[O-])c1)N1CCOCC1	-22%	4%	7%	-7%	14µM*
CC(C)(O)C#Cc1ccc(C(=O)N2CCCC(CNS(=O)(=O)c3cccs3)C2)o1 (stereo unspecified)	-11%	1%	5%	13%	13µM*
